Experimental data published in PubChem BioAssay AID1347426 (Functional Genomics Laboratory (NCATS/FGL), 2020).
The campaign covered roughly 31,000 sequences. About 1,400 (4.5%) were called active. The full list was thinned out, with actives kept by preference. Unmarked numbers belong to inactive results.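 How the source made its calls: active means median seed-adjusted z-score above 1 or below -1; inactive means the rest.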

assay: Novel Modifiers of Survival Motor Neuron (SMN) Protein: Gene Identification via Genome-wide siRNA Screen; conditions: HEK293T SMN2-luciferase reporter, siRNA knockdown, 72 h; actives lie on both sides;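 further: luminescence tracks full-length SMN protein made from the SMN2 reporter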
Method in brief: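 HEK293T cells stably expressing an SMN2 splicing/cDNA-luciferase reporter were reverse-transfected with a druggable-genome siRNA library and read by luminescence at 72 hours; hits defined by MAD score above 1.0 or below -1.0.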

Row | Sequence | median seed-adjusted z-score
1 | GCAUAUUAAGGAGACCUAUTT against HSD17B6 | 0.573
2 | GAUGCGCACUCAGUCCUUATT against MLLT4 | -0.0762
3 | CCAGUACGCUAUGGACGUATT against MDN1 | 0.187
4 | GCAUAGCUCUCGAUAAGAATT against MYH4 | -1.8 (active)
5 | GGCACGGUUUUGGUCGAAATT against FREM2 | 0.143
6 | GGAAAUUCAGGUACGGAUATT against ADAMTS4 | -0.0153
7 | CCGGAAAUUUGGGACGCAATT against DHX58 | -0.302
8 | CAUUGUCUAUCAUCGCAAATT against NEB | 0.0485
9 | GAAUAAGCCGUGUACUGAUTT against CASD1 | 0.202
10 | CAGACUACCCUGAUAGUUUTT against FLVCR1 | 0.197
11 | UCAGCUCCAUUAAUAGAAUTT against PAX8 | 0
12 | GCAUCGUUUCUAUGAACUUTT against KCNB2 | 1.22 (active)
13 | CAAAGGAUGUCAUUCGUAATT against CKAP5 | -1.87 (active)
14 | GAGUCACAGUUGAAGAUCUTT against GOT2 | 0.205
15 | CAUUAUCUCGUUUCCGGAATT against IFNGR2 | 0.148
16 | CAGUGUGGCUGACAACUUATT against SERTAD1 | 0.376
17 | ACGUGGAGCUCUUAGACAATT against AP1S1 | -1.04 (active)
18 | GGAUGUUUUCCGGUUCAUATT against LOC4951 | 0.0691
19 | GCAAUUGUCUGAUUAAUCATT against MB | 0.504
20 | GCAGGUACAUCUCGCCUGATT against ENO1 | 0.0766
21 | GCGUCAUGAUGUUCACCUATT against ITGB5 | -0.00882
22 | GGAAGAAGGUUCUCAAACATT against RETSAT | -1.7 (active)
23 | GUGUAGACAUAGUCUAAAATT against ZNF532 | -0.0289
24 | GAGUUAAGGAGGUAGAUGATT against SNX5 | -0.141
25 | ACUUCAUGAUGGAUAUCCATT against KCNN4 | 0.00864
26 | UGCAGCCUCUCCAAACUUATT against SP6 | -0.176
27 | GAACUAAUCCUGUUCAACATT against ATXN3 | 0.04
28 | GCACCUGAAUGACACGCAATT against HOXD1 | 0.144
29 | GCAGGAUGCUGUCAACAUATT against PSMD4 | 1.46 (active)
30 | CGGUACUACCCAAACGUCATT against APOBEC3D | -0.0215
